# Experimental data published in ChEMBL document CHEMBL4513216, “Probing the Open Global Health Chemical Diversity Library for Multistage-Active Starting Points for Next-Generation Antimalarials” (ACS Infect Dis, 2020).
# In all, about 69,000 compounds went through this assay and about 8,600 (12%) showed an effect of 50% or more. Shown is part of a subset that was picked to be rich in strong results.
# Tested on: Plasmodium berghei
# Assay: Screen against P. berghei liver stage (PbLuc), transformed with Luciferase, at 10uM
# Assay type: functional, HepG2
# Conditions: tested at 10 uM
row,Compound,INHIBITION
1,O=C(O)[C@@H]1CN(C2CCCCC2)C[C@H]1C1CC1,9.34%
2,CC(=O)N1CCN(C(=O)NCc2cccnc2OC(C)C)CC1,48.2%
3,Cc1cccc(N(CC(=O)c2ccccc2)C2=NCCCCC2)c1,51.6%
4,CCc1ocnc1C(=O)N1CCCC1c1noc(C2CC2)n1 (centres undefined),34.2%
5,Cc1ccccc1CNC(=O)N1CCC(n2cncn2)CC1,4.52%
6,O=C(c1ccsc1)N1CCc2c(COCC3CC3)cncc2C1,39.8%
7,CN(C)CCOCc1nnc2n1CCN(Cc1ccoc1)CC2,0.618%
8,CC(C)(C)C(=O)NC(c1nccs1)C1CCN(CC2CCCCC2)CC1 (centres undefined),41.5%
9,CCS(=O)(=O)N1CCC2(CCN(Cc3ccc(C)o3)C2)C1 (centres undefined),13.1%
10,CCc1ccc(C(=O)O)cc1S(=O)(=O)N(C)c1cccc(C#N)c1,24.4%
11,NC(=O)C1CCN(C(=O)CCn2ccc3ccc(F)cc32)CC1,33%
12,COc1ccc(CNC(=O)CCc2c(C)noc2C)cc1F,-4.93%
13,CCc1nc(C)sc1CN1CC[C@](O)(CC)[C@H](O)C1,-31.7%
14,CN1CCN(c2cc(CNCc3cccc4c3OCO4)ccn2)CC1,73.9%
15,NC(=O)c1csc(N2C[C@@H](CN3CCOCC3)[C@@H](CO)C2)n1,20.645%
16,COc1ccc(C)cc1CN1CCN(Cc2nccn2C)CC1,-190%
17,CCc1noc(CN(CC)C(=O)C2CC(=O)N(Cc3ccncc3)C2)n1 (centres undefined),53.2%
18,CCNC(=O)CNCc1c(C(C)C)nn(C)c1N1CCOCC1,11.35%
19,COc1nc2ccn(CCNc3cc(C)ccn3)c(=O)c2cc1C#N,58.3%
20,CCOC(=O)CC1CCCCN1C(=O)c1cccc2ccnn12 (centres undefined),-22.1%

row,Compound,INHIBITION
1,CN(C)CC(=O)N1Cc2nnn(C)c2C(COCc2ccccn2)C1 (centres undefined),-27.9%
2,Cn1cc(CN2C[C@@H]3CCCO[C@@H]3[C@H](N3CCCC3=O)C2)cn1,-3.51%
3,COc1cccc2cc(CNC(=O)N3CCC(C(N)=O)CC3)oc12,-36.1%
4,CC1(C2CCN(CCCC(=O)O)CC2)CN(Cc2ccccc2)C(=O)O1 (centres undefined),7.52%
5,CCC(CC)C(=O)N1CCC(c2nn(CCN)c3nccnc23)C1 (centres undefined),41.2%
6,Cc1cnc(NCC(C)(C)N2CCOCC2)nc1,65.7%
7,CCn1ccc2ccc(CN3CCCC3c3nc(C(C)C)no3)cc21 (centres undefined),61.2%
8,CCC(CNC(=O)Nc1cnn(CC)c1)N1CCc2ccccc2C1 (centres undefined),7.67%
9,Cc1cc(Br)ccc1CNC(=O)C1(O)CCSCC1,19.1%
10,CCN(CC)Cc1nc2c(o1)CN(S(=O)(=O)c1cccs1)C2,57.5%
11,COc1ccc(C[C@H]2CN(C(=O)c3cscn3)CC[C@@H]2OC)cc1,22.3%
12,O=C1CC2(CCN(Cc3ccc(-c4ccccc4)s3)C2)C(=O)N1 (centres undefined),21.2%
13,CN(C)c1ncccc1NC(=O)C1CN(Cc2ccccc2)CCO1 (centres undefined),85.1%
14,CCc1nnc(CNC(=O)CCC2CCCCN2C)s1 (centres undefined),6.72%
15,Cc1cc(C(=O)NC2(c3ccc(Br)cc3)CC2)n(C)n1,47%
16,CC(C)(C)c1cc(=O)n2c(n1)SCC(C(=O)NCc1ccco1)C2 (centres undefined),46.1%
17,Cn1cnc2c1C(COCC1CCOCC1)CN(C(=O)c1ccoc1)C2 (centres undefined),40.4%
18,Cn1c(Cn2cccn2)nnc1C1CCN(Cc2ccccc2Cl)CC1,-10.9%
19,CC(=O)N1CCC(c2nccnc2C)CC1,-16.1%
